Reference: the supplement of paper PMC13380429

Test system: Vero E6 infected with SARS-CoV-2
Test: inhibition of SARS-CoV-2 cytopathic effect; higher = more antiviral protection, active = above 15
Conditions: 48 h

Measured: inhibition of SARS-CoV-2 cytopathic effect

C=CC(=O)Nc1cc2c(Nc3ccc(F)c(Cl)c3)ncnc2cc1OCCCN1CCOCC1 [canertinib]
inactive: 1 nM 2.3% | 8.33 nM -2.25% | 100 nM -6.93% | 833.33 nM -13.4% | 10000 nM -20.1%

Cc1ccc([N+](=O)[O-])cc1S(=O)(=O)N(C)/N=C/c1cnc2ccc(Br)cn12
inactive: 1 nM 0.29% | 8.33 nM -0.13% | 100 nM -5.92% | 833.33 nM -16.5% | 10000 nM -5.86%

CC(=O)Nc1ccc(O)cc1 [paracetamol]
inactive: 1 nM -0.44% | 8.33 nM 1.77% | 100 nM -0.22% | 833.33 nM 0.33% | 10000 nM -2.2%

CO[C@H]1/C=C/O[C@@]2(C)Oc3c(C)c(O)c4c(O)c(c(/C=N/N5CCN(C6CCCC6)CC5)c(O)c4c3C2=O)NC(=O)/C(C)=C\C=C\[C@H](C)[C@H](O)[C@@H](C)[C@@H](O)[C@@H](C)[C@H](OC(C)=O)[C@@H]1C [rifapentine]
inactive: 1 nM -8.98% | 8.33 nM -0.78% | 100 nM -1.42% | 833.33 nM 1.06% | 10000 nM 1.47%

CC(=O)N(OCc1ccccc1)[C@@H]1c2cc(C#N)ccc2OC(C)(C)[C@H]1O
inactive: 1 nM -4.41% | 8.33 nM -2.98% | 100 nM -6.3% | 833.33 nM 2.7% | 10000 nM 2.53%

CCNC(=O)C[C@@H]1N=C(c2ccc(Cl)cc2)c2cc(OC)ccc2-n2c(C)nnc21
inactive: 1 nM -1.97% | 8.33 nM -1.13% | 100 nM 0.74% | 833.33 nM -0.08% | 10000 nM -9.5%
